# Screening data (PubChem BioAssay)
# RecA intein inh – Mtb RecA intein splicing inhibitors, primary screen, biochemical, fluorescence, HTS. Protein RecA (Mycobacterium tuberculosis (strain ATCC 25618 / H37Rv)), P9WHJ3. cell-free RecA intein splicing. inhibition, % (concentration not given with the values). 290,000 compounds, 0.75% hits; in the data active means inhibition above about 30%; inconclusive means no clear call, values can overlap the other calls
# Rv3671c inh – Rv3671c serine protease inhibitors, primary screen, biochemical, fluorescence polarization, M. tuberculosis H37Rv | P9WHR9 | inhibition, % at 5.96 µM | 320,000 compounds, 0.048% hits; in the data active means inhibition above about 38%;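 further: extracellular domain of Rv3671c used as enzyme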
# Mtb UGM inh – M. tuberculosis UGM enzyme inhibitors, primary screen, biochemical, fluorescence polarization, single point | inhibition, % at 10 µM | UDP-galactopyranose mutase (Mycobacterium tuberculosis (strain ATCC 25618 / H37Rv)), … | 320,000 compounds, 0.06% hits | AID 504406, 2011 | purified UGM, fluorescence polarization probe displacement; in the data active means inhibition above about 10%, passing the limit was not always enough; inconclusive means no clear call, values can overlap the other calls
# Mtb betalactam – beta-lactam sensitization of Mtb H37Rv, H37Rv. inhibition, % at 25 µM. M. tuberculosis H37Rv growth with meropenem, percent inhibition. AID 434955, 2010. 330,000 compounds, 0.27% hits; call rule not given here;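 further: growth measured after seven days incubation then overnight dye step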
# Mtb FBA inh – Mtb FBA enzyme inhibitors, primary screen, biochemical, fluorescence, strain H37Rv | inhibition, % at 1 µM | purified M. tuberculosis FBA, fluorescence read-out | Fructose-bisphosphate aldolase (Mycobacterium tuberculosis (strain ATCC 25618 / H37Rv)), … | AID 588726, 2011 | 360,000 compounds, 2.3% hits
# Target sequence (P9WQA3 whole entry, looked up): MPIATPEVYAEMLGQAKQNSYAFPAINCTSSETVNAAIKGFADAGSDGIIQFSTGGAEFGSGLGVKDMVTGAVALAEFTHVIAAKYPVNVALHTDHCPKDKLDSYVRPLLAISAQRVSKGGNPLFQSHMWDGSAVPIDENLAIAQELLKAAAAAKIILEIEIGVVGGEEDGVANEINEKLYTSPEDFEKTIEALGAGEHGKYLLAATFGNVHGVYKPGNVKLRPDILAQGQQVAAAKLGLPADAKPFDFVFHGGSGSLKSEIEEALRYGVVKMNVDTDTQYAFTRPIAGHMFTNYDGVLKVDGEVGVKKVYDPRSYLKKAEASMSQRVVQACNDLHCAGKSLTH
# GDH-TPI counter-1 – GDH-TPI coupling enzyme inhibitors, primary screen, artefact control for M. tuberculosis FBA inhibitor project, biochemical, absorbance, full deck | inhibition, % at 4.8 µM | AID 588335, 2011 | 360,000 compounds, 1.2% hits | GDH-TPI coupled enzyme counterscreen, NADH absorbance; in the data active means inhibition above about 30%
# Mtb FBA confirm – M. tuberculosis aldolase blockers, biochemical, fluorescence, strain H37Rv, confirmation. purified M. tuberculosis FBA, fluorescence read-out. shares compounds with Mtb FBA inh. inhibition, % at 1 µM. AID 651616, 2012. 5,600 compounds, 78% hits
# GDH-TPI counter-2 – GDH-TPI coupling enzyme inhibitors, artefact control for M. tuberculosis FBA inhibitor project, biochemical, fluorescence, high throughput; shares compounds with Mtb FBA inh; GDH-TPI coupled enzyme counterscreen; inhibition, % at 1 µM; 5,600 compounds, 81% hits; AID 652141, 2013; in the data active means inhibition above about 10%
# Numbers stand for hits; . = inactive; ? = inconclusive; / = not tested or not shown; + = active, no number. This is a sample that favours compounds with a hit; in the whole collection about 4% have one here. Unless noted, no stated cut-off is given here; in the data, active means inhibition above about 27%; inactive means the rest.
SMILES,RecA intein inh,Rv3671c inh,Mtb UGM inh,Mtb betalactam,Mtb FBA inh,GDH-TPI counter-1,Mtb FBA confirm,GDH-TPI counter-2
Cc1ccc(NC(=O)c2sc3nc(N4CCOCC4)c4c(c3c2N)CC(C)(C)OC4)cc1,.,.,.,.,.,.,/,/
COc1cc2ccnc(C=O)c2cc1OC,/,/,/,/,.,.,/,/
CC(=O)Nc1ccc2c(c1)nc1n2CCN(C(C)c2ccccc2)C1 (configuration not stated),.,.,.,.,69.1,.,82.6,72.0
COCCCNC(=O)c1c(N)n(-c2ccc3c(c2)OCO3)c2nc3ccccc3nc12,.,.,.,.,.,.,/,/
Cc1ccc(OCCNC(=O)c2ccccc2N)cc1,.,.,.,.,49,.,+,191
Cc1c(C)c2c(OCC(=O)NCc3ccco3)cc3c(c2oc1=O)CCC(C)(C)O3,.,.,.,.,34,.,+,+
Cc1c(Br)c(=O)oc2cc(OCC(=O)N3C[C@H]4C[C@@H](C3)c3cccc(=O)n3C4)ccc12,/,.,.,.,40,.,54,65
O=c1[nH]c(=S)n(-c2ccc(Br)cc2)c(O)c1C=Nc1ccc(N2CCOCC2)cc1,.,.,.,.,.,.,/,/
CC(=O)OC(C(=O)NCc1ccco1)c1ccncc1 (configuration not stated),.,.,.,.,.,.,/,/
COc1ccc(N2CCN(C(=O)c3oc4c(c3C)C(=O)CCC4)CC2)cc1,.,.,.,.,.,.,/,/
CC(C)CNC(=S)N(CCCO)Cc1cc2cc3c(cc2[nH]c1=O)OCO3,/,.,.,.,33.3,.,148.2,97.8
Cc1cccc[n+]1CCCCCCCCCC[n+]1ccccc1C,.,.,.,.,.,.,/,/
CCN(C(=O)COC(=O)CSc1ccc(C)cc1C)c1c(N)n(Cc2ccccc2)c(=O)[nH]c1=O,/,/,/,/,.,.,/,/
COc1ccc(CC(=O)N(C)Cc2ccc(OC(F)F)cc2)cc1S(=O)(=O)N1CCOCC1,/,/,/,/,.,.,/,/
COC(=O)c1ccc(NC(=S)NC2CC3CCC2C3)cc1 (configuration not stated),.,.,.,.,37,.,86,64
CCOC(=O)NC(=O)/C(C#N)=C\Nc1ccc(Cl)cc1Cl,.,.,.,.,.,.,/,/
COc1ccc2c(COC(=O)[C@@H]3CCCN3S(=O)(=O)c3ccc(Cl)cc3)cc(=O)oc2c1,/,/,/,/,50.9,.,102.0,76.3
COc1ccccc1C(=O)NCCCNc1nc2cc(C)cc(C)c2cc1C#N,/,/,/,/,42.5,.,+,145.7
CN(Cc1cccc(F)c1)C(=O)C1CC(=O)N(c2ccc3c(c2)OCCO3)C1 (configuration not stated),/,.,.,.,35,.,+,+
COCCNc1nc(SC)nc2sc3c(c12)CCN(C)C3,.,.,.,.,80,.,196,177
Cc1ccc(-n2nnnc2SC(C(=O)c2c[nH]c3ccccc23)c2ccccc2)cc1 (configuration not stated),.,.,.,.,.,.,/,/
CN(C)C(=O)[C@H]1C[C@H]1[C@@H](O)[C@H](CO)NC(=O)[C@H](COCc1ccccc1)NC(=O)OC(C)(C)C,.,.,.,.,.,.,/,/
Cc1cc(OCC(=O)NCCN2CCOCC2)c2c(C)c(C)c(=O)oc2c1,.,.,.,.,52,.,.,.
Cc1[nH]c2c(C)cccc2c1CCNC(=O)c1ccc2c(c1[N+](=O)[O-])C(=O)c1ccccc1C2=O,.,.,.,.,.,.,/,/
CC1CN(S(=O)(=O)c2ccc(C(=O)Nc3nncs3)cc2)CC(C)O1 (configuration not stated),/,.,.,.,.,.,/,/
